Here are results for 23 compounds from PubChem BioAssay (NCATS).

Records with an inconclusive call do not appear. Unmarked numbers belong to inactive results. The source made the active and inactive calls. Calls come from the whole dose curve. Bounds are passed on as bounds.
Potency is the fitted concentration of half-maximal effect.

The experiment in a line: Cell Viability - HepG2 (AID 433).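 Note: potency for ATP loss meaning cytotoxicity.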 Particulars: qHTS. An excerpt: NIH Chemical Genomics Center [NCGC]
NIH Molecular Libraries Screening Centers Network [MLSCN]
National Institutes of Environmental Health Sciences [NIEHS]
National Toxicology Program [NTP]
We have developed a 1536-well cell-based assay for quantitative high throughput screening (qHTS) against a number of cell lines to determine in vitro cytotoxicity of small molecules. This particular assay uses the HepG2 cell line which is derived from hepatocellular carcinoma.
NCGC Assay Protocol Summary:
The CellTiter-Glo luminescent cell viability assay (Promega) is a homogeneous method to measure the number of viable cells in culture. The end point readout of this assay is based on quantitation of intracellular ATP, an indicator of metabolic activity, using the luciferase reaction. Luciferase catalyzes the oxidation of beetle Luciferin to oxyluciferin and light in the presence of ATP. The luminescent signal is proportional to amount of ATP present.
Using the CellTiter-Glo luminescent cell viability assay, the amount of cellular ATP was measured in the HepG2 cell line with complete culture medium following compound treatment for 40 hours. The assay was performed in opaque white Kalypsys 1536-well plates. In the screen, tamoxifen and doxorubicin were used as positive controls. Library compounds were measured for their ability to cause acute toxicity in the cell line, as reflected by a decrease in intracellular ATP levels, in a concentration-dependent manner. Data were normalized to the controls for basal activity (DMSO only) and 100% inhibition (100 uM tamoxifen). AC50 values were determined from concentration-response data modeled with the standard Hill equation.
qHTS protocol fo CellTiter Glo HepG2 cellular assay
[Step] [Parameter] [Value] [Description]
1. Reagent; 5 uL; 1500 HepG2 cells/well
2. Time; 5 hr; 37 °C incubation
4. Controls; 23 nL; Tamoxifen 0.34 uM to 100 uM & Doxorubicin 0.02 nM to 100 uM
5. Time; 40 hr; 37 °C incubation
6. Reagent; 5 uL; CellTiter Glo reagent
7. Time; 20 min; Room Temperature
8. Detection; Luminescence; Viewlux plate reader
Keywords: cell viability, cytotoxicity, HepG2 cell line, luminescence, NTPHTS, NTPHTS_NCGC, NIEHS, EPA, DSSTox, MLSMR, MLSCN, NIH Roadmap, qHTS, NCGC
Consider `Nc1ccc([N+](=O)[O-])cc1O`, for which the Potency was > 92 µM.
Take `O=C(O)/C=C\C(=O)O`: the Potency is > 92 µM.
The same measure for `N=C1N=C(N)c2cc3ccccc3cc21`: 54.6 µM (active); for `C#C[C@]1(O)CC[C@H]2[C@@H]3CCc4cc(O)ccc4[C@H]3CC[C@@]21C`: > 92 µM; for `CN(C)CCC(c1ccc(Cl)cc1)c1ccccn1` (stereo not drawn): > 92 µM.
For `Nc1ccc(O)c(C(=O)O)c1`, the Potency is > 92 µM.
The same measure for `CN1CCC[C@H]1c1cccnc1`: > 92 µM.
The same measure for `NCCO`: > 92 µM; for `O=c1cc(-c2ccccc2)oc2ccccc12`: > 92 µM.
The value for `CN(C)c1ccc(C(=C2C=CC(=[N+](C)C)C=C2)c2ccccc2)cc1` was 0.494 µM (active).
Consider `c1cnc2c(c1)ccc1cccnc12`, for which the Potency was 4.55 µM (active).
For the compound `COc1cc(CNC(=O)CCCC/C=C/C(C)C)ccc1O`, the Potency was > 92 µM.
The same measure for `Nc1ccc(O)c([N+](=O)[O-])c1`: > 92 µM; for `CC(C)NCC(O)COc1cccc2ccccc12` (stereo not drawn): > 92 µM; for `COc1cc(/C=C/C(=O)CC(=O)/C=C/c2ccc(O)c(OC)c2)ccc1O`: > 92 µM.
The same measure for `O=C(O)c1cc(O)c(O)c(O)c1`: > 92 µM; for `CCCCCCCCCCCCCCCCCC(=O)O`: > 92 µM.
Take `Nc1nc2ccc([N+](=O)[O-])cc2s1`: the Potency was > 92 µM.
The value for `CCCOC(=O)c1ccc(O)cc1` was > 92 µM; that for `CC1(C)S[C@@H]2[C@H](NC(=O)[C@H](N)c3ccccc3)C(=O)N2[C@H]1C(=O)O` was > 92 µM; that for `Oc1ccccc1O` was > 92 µM.
The value for `S=c1[nH]c2ccccc2s1` was > 92 µM; that for `c1ccc2sc(SSc3nc4ccccc4s3)nc2c1` was > 92 µM.
